The values that follow come from PubChem BioAssay (NCI).

Some test systems named below: SR leukemia; RPMI-8226 leukemia; OVCAR-8 ovarian; OVCAR-5 ovarian; OVCAR-4 ovarian; SK-OV-3 ovarian; IGROV1 ovarian; OVCAR-3 ovarian; HS 578T breast; NCI/ADR-RES ovarian; T-47D breast; BT-549 breast; MDA-MB-435 melanoma; SW-620 colon; MCF7 breast; HCT-116 colon; HCC-2998 colon; KM12 colon.
What all share (experiment): NCI-60 one-dose screen, 48 h (100 = growth as untreated, 0 = no growth, -100 = all killed)
What all share (conditions): 10 µM unless noted

About 83,000 compounds went through this panel and 20% of them were active in at least one assay; those are over-represented in the sample as a whole.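 Compound tested at a single concentration for 48 hours in 96-well plates; a percent growth value below 10 was scored as active.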 Unmarked numbers belong to inactive results. Active and inactive are the calls of the source.

Consider `c1ccc(-c2nc(N3CCOCC3)c3c4c(sc3n2)CCCCC4)nc1`, for which the growth with SR leukemia was 59.6%; in the experiment with RPMI-8226 leukemia, 35.5%; in the experiment on OVCAR-8 ovarian, 81.2%; in the experiment with OVCAR-5 ovarian it was 58.3%; with OVCAR-4 ovarian, 51%; with SK-OV-3 ovarian, 32.9%. Further, the growth in the experiment with IGROV1 ovarian is 24%; with OVCAR-3 ovarian it was 74.2%; in the experiment with HS 578T breast it was 65%; in the experiment on NCI/ADR-RES ovarian, 27.3%; in the experiment with T-47D breast, 8.3% (active); in the experiment with BT-549 breast, 62.8%. In addition, the growth was 71% with MDA-MB-435 melanoma; 88.6% in the experiment with SW-620 colon; 23.7% in the experiment on MCF7 breast; 74.3% in the experiment with HCT-116 colon; 83% in the experiment on HCC-2998 colon.

Take `Cc1sc2nc3[nH]/c(=C\c4ccc(Cl)cc4)c(=O)n3c(=O)c2c1C`: the growth is 86.6% in the experiment on SR leukemia; 97.1% in the experiment on RPMI-8226 leukemia; 103% with OVCAR-8 ovarian; 81.7% with OVCAR-5 ovarian; 105% in the experiment on OVCAR-4 ovarian; 105% with SK-OV-3 ovarian. For the same compound, the growth in the experiment with IGROV1 ovarian is 107%; in the experiment with OVCAR-3 ovarian, 107%; with HS 578T breast, 111%; in the experiment with NCI/ADR-RES ovarian, 107%; with T-47D breast, 103%; in the experiment with BT-549 breast, 105%. In addition, the growth is 98% in the experiment on MDA-MB-435 melanoma; 102% in the experiment on SW-620 colon; 100% with MCF7 breast; 102% in the experiment on HCT-116 colon; 107% in the experiment with HCC-2998 colon; 108% in the experiment with KM12 colon.

For the compound `C(=N\Nc1ccccn1)/c1ccccn1`, the growth with SR leukemia is 15.8%; in the experiment on RPMI-8226 leukemia, 35.5%; with OVCAR-8 ovarian it was 13.6%; in the experiment with OVCAR-5 ovarian it was 40.7%; in the experiment on OVCAR-4 ovarian it was 10.6%; with SK-OV-3 ovarian it was 30.5%. For the same compound, the growth was 10.7% in the experiment with IGROV1 ovarian; 7.56% (active) with OVCAR-3 ovarian; 62.8% in the experiment on HS 578T breast; -9.79% (active) in the experiment with NCI/ADR-RES ovarian; 22.8% with T-47D breast; -16.8% (active) in the experiment on BT-549 breast. In addition, the growth in the experiment with MDA-MB-435 melanoma is 33.6%; in the experiment on SW-620 colon it was 37.4%; with MCF7 breast, 12.4%; in the experiment with HCT-116 colon it was 4.73% (active); with HCC-2998 colon it was 19.2%.

As for `COc1ccc(C/C(C)=C(\c2ccc(Cl)cc2)c2ccc(OCCN3CCCCCC3)cc2)cc1`, the growth is 9.97% (active) with SR leukemia; 54.3% in the experiment on RPMI-8226 leukemia; 89.4% with OVCAR-8 ovarian; 82.5% in the experiment on OVCAR-5 ovarian; 95.7% in the experiment on OVCAR-4 ovarian; 103% with SK-OV-3 ovarian. Moreover, the growth was 78.1% in the experiment with IGROV1 ovarian; 80.4% in the experiment on OVCAR-3 ovarian; 98.4% with HS 578T breast; 85.7% in the experiment on NCI/ADR-RES ovarian; 56.8% in the experiment with T-47D breast; 94.9% in the experiment on BT-549 breast. Further, the growth was 88.7% in the experiment with MDA-MB-435 melanoma; 58.4% with SW-620 colon; 62.7% in the experiment on MCF7 breast; 56.5% in the experiment on HCT-116 colon; 83.1% in the experiment on HCC-2998 colon.

Regarding `CC(=O)OCC1OC(OC2=C(CC=C(Cl)Cl)C(=O)c3ccccc3C2=O)C(OC(C)=O)C(OC(C)=O)C1OC(C)=O` (configuration not stated), the growth in the experiment on SR leukemia was -3.56% (active); in the experiment on RPMI-8226 leukemia it was 9.85% (active); in the experiment with OVCAR-8 ovarian, 18%; with OVCAR-5 ovarian, 105%; in the experiment with OVCAR-4 ovarian, -34.4% (active); in the experiment with SK-OV-3 ovarian, 96%. The growth in the experiment on IGROV1 ovarian was 83.4%; in the experiment on OVCAR-3 ovarian, 46.4%; with HS 578T breast, 96.9%; in the experiment on NCI/ADR-RES ovarian, 93.1%; in the experiment with T-47D breast it was -18.2% (active); with BT-549 breast it was 71.2%. The growth is 89.9% in the experiment on MDA-MB-435 melanoma; 22.9% in the experiment with SW-620 colon; 19.9% in the experiment on MCF7 breast; 31.6% with HCT-116 colon; 102% in the experiment with HCC-2998 colon; 82.2% in the experiment with KM12 colon.

Consider `COc1ccc(/C=C/C(=O)c2ccc(NC(=O)c3cc4cc5ccccc5nc4s3)cc2)cc1OC`, for which the growth in the experiment with SR leukemia was 98.6%; in the experiment with RPMI-8226 leukemia, 99.4%; in the experiment with OVCAR-8 ovarian, 111%; in the experiment on OVCAR-5 ovarian it was 96.8%; in the experiment with OVCAR-4 ovarian, 97.1%; with SK-OV-3 ovarian, 106%. Further, the growth in the experiment with IGROV1 ovarian was 81.8%; in the experiment on OVCAR-3 ovarian, 95.5%; with HS 578T breast, 107%; with NCI/ADR-RES ovarian, 105%; in the experiment on T-47D breast, 87.7%; in the experiment on BT-549 breast, 104%. The growth with MDA-MB-435 melanoma is 102%; in the experiment with SW-620 colon, 105%; in the experiment with MCF7 breast it was 80.3%; in the experiment with HCT-116 colon it was 91.6%; in the experiment on HCC-2998 colon it was 104%.

In the case of `CNCc1cccc2c1OCCOCCOCCN(C)S(=O)(=O)c1ccc(cc1)-c1cnc(N)c(n1)C(=O)N2`, the growth is -35% (active) in the experiment with SR leukemia; 44.6% with RPMI-8226 leukemia; 52.9% in the experiment with OVCAR-8 ovarian; 160% in the experiment with OVCAR-5 ovarian; 72.8% in the experiment on OVCAR-4 ovarian; 19.4% in the experiment with SK-OV-3 ovarian. For the same compound, the growth in the experiment on IGROV1 ovarian is 42.5%; with OVCAR-3 ovarian it was 42.8%; in the experiment on HS 578T breast, 56.9%; with NCI/ADR-RES ovarian it was 80.1%; in the experiment with T-47D breast, 47%; with BT-549 breast it was 55.6%. Moreover, the growth is 46.2% in the experiment on MDA-MB-435 melanoma; 37.8% with SW-620 colon; 42.2% in the experiment on MCF7 breast; 15.4% with HCT-116 colon; 75.5% in the experiment with HCC-2998 colon.

`Cc1ccc2c(c1)C(=O)c1c-2c(OCCCN(C)C)nc2ccccc12`: the growth is -27.5% (active) in the experiment on SR leukemia; -16.3% (active) in the experiment with RPMI-8226 leukemia; 17.2% with OVCAR-8 ovarian; 51.6% with OVCAR-5 ovarian; 27.3% in the experiment on OVCAR-4 ovarian; 60.3% in the experiment with SK-OV-3 ovarian. The growth in the experiment on IGROV1 ovarian was 3.1% (active); with OVCAR-3 ovarian, 55%; in the experiment on HS 578T breast, 35.3%; in the experiment with NCI/ADR-RES ovarian, 25.1%; in the experiment with T-47D breast, 63.4%; with BT-549 breast, 71.5%. The growth is -32.1% (active) in the experiment on MDA-MB-435 melanoma; -57.3% (active) in the experiment with SW-620 colon; -75.8% (active) with MCF7 breast; 21% with HCT-116 colon; -15.2% (active) in the experiment on HCC-2998 colon; -46.4% (active) in the experiment with KM12 colon.

`NS(=O)(=O)c1ccc(Nc2nc3n[nH]c(Nc4ccccc4)c3c(=O)[nH]2)cc1`: the growth in the experiment with SR leukemia was 94.1%; in the experiment on RPMI-8226 leukemia, 107%; in the experiment on OVCAR-8 ovarian, 100%; with OVCAR-5 ovarian, 111%; in the experiment on OVCAR-4 ovarian, 105%; in the experiment on SK-OV-3 ovarian, 84.4%. Also, the growth is 102% in the experiment with IGROV1 ovarian; 106% in the experiment on OVCAR-3 ovarian; 103% in the experiment on HS 578T breast; 99.7% in the experiment on NCI/ADR-RES ovarian; 87.3% with T-47D breast; 99.1% with BT-549 breast. The growth with MDA-MB-435 melanoma was 103%; in the experiment with SW-620 colon, 104%; in the experiment with MCF7 breast, 98.5%; with HCT-116 colon, 112%; with HCC-2998 colon, 112%; in the experiment on KM12 colon it was 100%.
